PubChem BioAssay AID1851 (National Center for Advancing Translational Sciences (NCATS), 2009)
Among all 16,000 compounds or so, about 5,800 (36%) were called active. Roughly 23% stayed inconclusive and do not appear here. Calls come from the whole dose curve; as a rule, active = well fitted curve in the direction sought with a large enough effect; inconclusive = small, poorly fitted or top-dose-only effect, or effect the other way; inactive = no such curve, though single readings can be large or run the other way. This is one part of the list.

Each molecule was assayed against Cytochrome P450 2C19 (Homo sapiens) (UniProt P33261) (assay: Cytochrome panel assay with activity outcomes). Settings: recombinant CYP, pro-luciferin dealkylation, luminescence, p450-cyp2c19; series mostly up to 57.1 µM.
% is set by controls: 0 for no effect and ±100 for the full control effect.

Sequence of Cytochrome P450 2C19 (Homo sapiens) (P33261 whole entry, looked up): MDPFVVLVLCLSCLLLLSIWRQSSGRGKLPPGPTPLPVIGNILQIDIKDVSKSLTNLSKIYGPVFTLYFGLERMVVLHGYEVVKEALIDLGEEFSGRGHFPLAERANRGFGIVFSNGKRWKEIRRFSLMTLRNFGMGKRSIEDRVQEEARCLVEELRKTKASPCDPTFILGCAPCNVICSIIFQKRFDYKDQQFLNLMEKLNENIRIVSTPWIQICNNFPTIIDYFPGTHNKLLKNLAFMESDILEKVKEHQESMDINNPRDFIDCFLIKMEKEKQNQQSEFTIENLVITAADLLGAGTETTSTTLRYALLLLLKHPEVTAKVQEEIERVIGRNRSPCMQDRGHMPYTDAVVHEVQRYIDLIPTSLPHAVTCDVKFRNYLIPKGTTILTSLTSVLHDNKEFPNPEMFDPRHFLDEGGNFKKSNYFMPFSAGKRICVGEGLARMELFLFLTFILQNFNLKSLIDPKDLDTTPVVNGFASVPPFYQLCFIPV

| Structure (SMILES) | AC50 | activity, negative = inhibition |
| --- | --- | --- |
| COc1cccc(Cn2c(=O)c(-c3cc(F)cc(F)c3)nc3cnc(N(C)C)nc32)c1 | inactive |  |
| CC1(C)S[C@@H]2[C@H](NC(=O)[C@@H](N)c3ccccc3)C(=O)N2[C@H]1C(=O)O[C@H]1OC(=O)c2ccccc21 | inactive |  |
| Cc1ccc(NC(=S)NCCN2CCOCC2)cc1C | 5.01 µM (active) |  |
| CCN1C(=O)CC(N2CCN(CC(=O)NC(C)C)CC2)C1=O (stereo not given) | inactive |  |
| Cc1ccc(NS(=O)(=O)c2cc(C(=O)N3CCc4ccccc4C3)ccc2Cl)cc1 | 1.58 µM (active) |  |
| O=C(Oc1ccccc1)N1CCC2(CCCN(c3ccc(-c4ccccc4)cc3)C2)CC1 | inactive |  |
| O=C(O)c1cc2c(cc1S(=O)(=O)O)[C@H]1[C@@H]([C@H]3[C@H]2[C@@]2(Cl)C(Cl)=C(Cl)[C@]3(Cl)C2(Cl)Cl)[C@]2(Cl)C(Cl)=C(Cl)[C@@]1(Cl)C2(Cl)Cl |  | -16.5% [at 11.4 µM] (inactive) |
| Cc1cc(=O)c2cc(Cl)ccc2[nH]1 | inactive |  |
| N#C/C(=C/c1cccc(C(F)(F)F)c1)c1nc(CCN2C(=O)c3ccccc3C2=O)cs1 | 3.16 µM (active) |  |
| Cc1cccc2sc(NC(=O)C3c4ccccc4Oc4ccccc43)nc12 | 2.51 µM (active) |  |
| Cc1ccc(C)c(-n2c(CNC(=O)c3ccco3)nnc2SCC(=O)N2CCc3ccccc32)c1 | inactive |  |
| NNC(=O)CNc1cccc(Br)c1 |  | -2.2% [at 11.4 µM] (inactive) |
| COc1ccc(CNc2ncnc3ccc(-c4c(C)noc4C)cc23)c(OC)c1 | 10 µM (active) |  |
| C[C@@H](C(=O)O)[C@H]1C[C@]1(C)[C@H](NC(=O)OCc1ccccc1)c1ccccc1 | 7.94 µM (active) |  |
| CCCCc1nc(SCC(=O)Nc2ncccn2)n[nH]1 | inactive |  |
| COc1ccc(O[C@H]2C=C[C@@H](c3ccccc3)O[C@@H]2CON=C(C)C)cc1 |  | -28.2% [at 11.4 µM] (inactive) |
| O=C(NC12CC3CC(CC(C3)C1)C2)N1CCN(c2nc(-c3ccccc3)cs2)CC1 | 2.82 µM (active) |  |
| CN1CCN(NC(=O)CN2C(=O)/C(=C/c3c(Cl)cccc3Cl)SC2=S)CC1 | 4.47 µM (active) |  |
| C[C@@]1(C(=O)O)CCC[C@@H]1C(=O)O |  | 40% [at 11.4 µM] (inactive) |
| Cc1ccc(C(=O)N2CCN(C3c4cccc5cccc(c45)C3NS(=O)(=O)c3ccccc3)CC2)cc1 (stereo not given) | 3.16 µM (active) |  |
| COc1ccccc1N1CCN(Cc2cc(=O)n3ccsc3n2)CC1 | 17.8 µM (active) |  |
| CC(=O)c1cnc2cc(C)nn2c1C | inactive |  |

| Structure (SMILES) | AC50 | activity, negative = inhibition |
| --- | --- | --- |
| Cc1ccccc1-c1nccc(NCc2cccs2)n1 | 3.98 µM (active) |  |
| CN(CCc1ccccn1)c1ccc2c(c1)C(=O)c1ccccc1-2 | 2.51 µM (active) |  |
| Cc1nc2ccccn2c1C(=O)CSc1ccccc1Cl | 2.82 µM (active) |  |
| COc1ccc(Oc2ncc3nc(CCc4ccccc4)c(=O)n(C)c3n2)cc1 | 10 µM (active) |  |
| Cc1nc(N2CCOCC2)nc(N2CCN(c3ccccc3)CC2)c1[N+](=O)[O-] | 2.24 µM (active) |  |
| O=C(CCN1C(=O)c2ccccc2C1=O)NC(=S)Nc1cccc(Cl)c1 | 4.47 µM (active) |  |
| COc1cccc(NC(=O)CSc2nc3ccccc3cc2Cc2ccccc2)c1 | 0.251 µM (active) |  |
| CCSc1nc2ccccc2n1C(=O)/C=C\c1ccc(OC)c(OC)c1 | 7.94 µM (active) |  |
| CCOC(=O)c1oc2ccccc2c1NC(=O)c1ccc(S(=O)(=O)N(C)C)cc1 | inactive |  |
| COc1ccccc1-c1nc(N2CCN(C)CC2)c2ccccc2n1 | inactive |  |
| CC(C)[C@](N)(C(=O)O)c1ccccc1 |  | 11.6% [at 11.4 µM] (inactive) |
| COc1cc(/C=C(/C#N)c2nc3ccccc3[nH]2)ccc1Oc1ncccc1[N+](=O)[O-] | 3.98 µM (active) |  |
| CN1CCN(CCCNC(=O)c2ccc(CSCc3cccc(Cl)c3)o2)CC1 | inactive |  |
| CC1(C)S[C@@H]2[C@H](NC(=O)[C@H](C(=O)O)c3ccsc3)C(=O)N2[C@H]1C(=O)O | inactive |  |
| COC(=O)c1ccccc1NC(=O)C1CCN(C(=O)c2ccc(OC)cc2)CC1 | 14.1 µM (active) |  |
| Cc1ccccc1/C=C\C1=NCCN1 | inactive |  |
| Cc1nn(C(C)(C)C)c(OC(=O)c2ccco2)c1Sc1ccccc1 | 7.08 µM (active) |  |
| COc1cccc(Nc2ncc3nc(-c4ccccc4)c(=O)n(Cc4cccs4)c3n2)c1 | inactive |  |
| C=CCN1CCc2cc(O)c(O)cc2[C@H](c2ccccc2)C1 | inactive |  |
| CC(C)NC(=O)N1CCCC2(CCN(C(=O)c3cccn3C)CC2)C1 | inactive |  |
| Cc1ccc(-n2c(-c3cc(C)n(C)n3)n[nH]c2=S)cc1 | inactive |  |
| COc1cccc(/C=N/NC(=O)c2cc(-c3cccn3C)n[nH]2)c1 | 15.8 µM (active) |  |

| Structure (SMILES) | AC50 | activity, negative = inhibition |
| --- | --- | --- |
| COc1cccc(=O)c2c(C)n(-c3cc(C)cc(C)c3)c(C)c12 | 1 µM (active) |  |
| CCN(CC)N=Nc1[nH]nc2nc(C)cc(C)c12 | inactive |  |
| CC(O)(CS(=O)(=O)Cc1ccc(Cl)cc1)C(=O)Nc1cccc(C(F)(F)F)c1 (stereo not given) | 7.94 µM (active) |  |
| O=C(CSc1nc2ccccc2o1)N1c2ccccc2Sc2ccc(Cl)cc21 | 2.51 µM (active) |  |
| Oc1cc(O)c2c(c1)O[C@H](c1ccc(O)c(O)c1)[C@H](O)C2 | inactive |  |
| O=C(CSc1nc2ccccc2s1)N1c2ccccc2Sc2ccc(C(F)(F)F)cc21 | 4.47 µM (active) |  |
| CN(C)c1ncc2ncc(=O)n(Cc3cccs3)c2n1 | 10 µM (active) |  |
| FC(F)(F)c1cc(CN2CC3(CCNCC3)C2)cc(C(F)(F)F)c1 | inactive |  |
| N#Cc1ccc(CN2CCC3(CC2)CCN(C(=O)c2ccncc2)CC3)cc1 | inactive |  |
| COC(=O)[C@H]1C[C@@H]1[C@H](NC(=O)c1cc(C)on1)c1ccccc1 | 20 µM (active) |  |
| O=C(c1cccs1)n1nc(-c2ccc(Cl)cc2)nc1NCc1ccco1 | 14.1 µM (active) |  |
| O=C(CN1C(=O)c2ccccc2C1=O)NC1(C(=O)O)CCCC1 |  | 20.8% [at 11.4 µM] (inactive) |
| Cc1ccc(NCCC(=O)c2ccc(Cl)cc2)cc1 | 1.41 µM (active) |  |
| c1cncc(CNc2ncncc2-c2cccnc2)c1 | inactive |  |
| O=C(Nc1ccccc1)c1cc(-c2ccccc2Cl)no1 | 2.82 µM (active) |  |
| CC(=NC1CCCCC1)c1ccccc1O |  | 3.59% [at 11.4 µM] (inactive) |
| COc1c(NC(C)=O)c2ccccc2c2ccccc12 |  | 4.06% [at 11.4 µM] (inactive) |
| CCOc1ccc(NC(=S)NC(=O)/C=C/c2ccc(OC)c(OC)c2)c([N+](=O)[O-])c1 | inactive |  |
| COCCn1c(=O)c(-c2ccccc2)nc2cnc(Nc3ccccc3)nc21 | inactive |  |
| Cc1cc2nc(-c3ccc(SCC(=O)N4CCc5ccccc54)nc3)[nH]c2cc1C | 3.98 µM (active) |  |
| O=C(O)C1(Nc2ccc(Cl)cc2)CCCC1 |  | 25.8% [at 11.4 µM] (inactive) |
